From PubChem BioAssay
Peg3 promoter – Peg3 promoter activity inhibition; HeLa PEG-Prom luciferase reporter, luminescence, overnight; inhibition, % at 20 µM; 1.7% of 360,000 active; AID 588405;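 active = inhibition of at least 50% at 20 µM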
MITF TRPM1 inh – reduces MITF-dependent TRPM1 promoter luciferase signal; AID 488899; SK-MEL-5 TRPM1 promoter luciferase, 24 h; 0.83% of 330,000 active; inhibition, % at 12.5 µM;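 active = mean inhibition across replicates of 60% or more, whatever share of single replicates reaches that level; inconclusive = some that reach 60%, reason not given; inactive = mean inhibition across replicates below 60%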
EBV LMP1 NFkB – inhibitors of Epstein-Barr LMP1-induced NF-kappaB reporter. LMP1-induced NF-kappaB luciferase reporter cells, luminescence. inhibition, % at 12.5 µM. 0.69% of 350,000 active; in the data active = inhibition above about 41%; inconclusive = no clear call, values can overlap the other calls;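 note: 0% = neutral control wells and 100% = reference inhibitor control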
TROY NFkB inh – inhibitors of TROY-dependent NF-kB signaling; inhibition, % at 10 µM; Q293 LMP1-TROYcd NF-kB luciferase reporter, 4 h; 0.98% of 360,000 active;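 active = compounds whose plate-normalised and pattern-corrected inhibition of the luciferase reporter signal at the single screening dose is 50% or more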
TWEAK-Fn14 inh – TWEAK-Fn14 signaling inhibition; TWEAK-stimulated Fn14 reporter cells, luciferase luminescence, 8 h; inhibition, % at 10 µM; 2% of 360,000 active; AID 1159606; in the data active = inhibition above about 50%
Shn3 inh set2 – inhibitors of Schnurri-3 3'UTR reporter in osteoblasts; inhibition, % at 12.5 µM; Clone20 osteoblast Shn3 3'UTR firefly luciferase, 24 h; 0.52% of 360,000 active;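 active = mean inhibition of at least 75% with every replicate also reaching 75%; inconclusive = mean inhibition at least 75% but some replicate below; inactive = mean inhibition below 75%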;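 note: 0% = median of neutral control wells and 100% = pilot-screen positive control compound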
Starred values were filed as active, the others as inactive; ? = inconclusive; nt = no result shown; ! = a repeat was not active. A selection: hits, their analogues and other compounds. The true share with any hit is near 4.1%.

SMILES | Peg3 promoter | MITF TRPM1 inh | EBV LMP1 NFkB | TROY NFkB inh | TWEAK-Fn14 inh | Shn3 inh set2
CSc1ccc(CN(C)C(=O)c2cccc(S(=O)(=O)N3CCN(Cc4ccccc4)CC3)c2)cc1 | 10.6 | 28.0 | 13.1 | 8.7 | 12.9 | 88.2*
CC(C)(CNc1ccc(S(=O)(=O)C(F)(F)F)cc1[N+](=O)[O-])N1CCOCC1 | 12.1 | 3.9 | -0.2 | 13.5 | 15.2 | 11.1
Fc1cccc2sc(Nc3nc4cc5c(cc4s3)OCO5)nc12 | -327.3 | -70.7 | -80.4 | -69.9 | -25.5 | -66.4
C/C(=N\Nc1nc2ccccc2s1)c1ccc(Br)s1 | -86.1 | 7.6 | -12.7 | 31.2 | 51.3* | 28.7
Cn1cccc1CN1CCC[C@]2(N[C@H](c3ccc(C(F)(F)F)cc3)[C@@H]3C(=O)N(Cc4ccccc4)C(=O)[C@@H]32)C1=O | 0.1 | nt | -11.1 | -1.4 | 2.8 | 15.1
CCN1CCN(c2cc(N3CCN(C(=O)c4ccco4)CC3)c3c4c(onc24)-c2ccccc2C3=O)CC1 | 29.9 | 88.8* | -7.4 | 18.5 | 3.1 | 8.8
CCCCC#Cc1ccc2c(c1)COc1c3ccccc3nn1-2 | -319.2 | -14.4 | -20.6 | -45.2 | 11.0 | -66.5
CCN(CC)C(=O)CN1CCC(c2nc3cc(C)c(C)cc3[nH]2)CC1 | 6.9 | 14.0 | -11.0 | -50.4 | -29.1 | 15.8
CC1(C(=O)Nc2cnc3ccccc3c2)CCN1CCc1ccccc1 (centres undefined) | 50.9* | nt | nt | 29.4 | 14.6 | 16.2
CC1(C)C(/C=C/C=C/C=C/C=C2\N(CCCCS(=O)(=O)O)c3ccc4ccccc4c3C2(C)C)=[N+](CCCCS(=O)(=O)[O-])c2ccc3ccccc3c21 | 30.0 | 20.5 | 3.6 | 10.0 | 55.2* | -7.5
CC1(Cc2ccc3c(c2)OCO3)C(=O)Nc2ccc(-c3cccc(C(F)(F)F)c3)cc21 (centres undefined) | 9.1 | nt | nt | 6.2 | 102.7* | 31.2
O=C(ONC1=NCCCCC1)c1ccc(Cl)cc1 | 101.3* | -9.1 | -25.7 | -11.5 | -93.9 | -23.3
COC(=O)CNC(=O)CN1C(=O)N(c2ccccc2)C(N(O)C(=O)Nc2ccccc2)C1(C)C (centres undefined) | 0.0 | 4.1 | -4.3 | -9.2 | 80.7* | -18.6
O=C1CCCc2c1cc(C(=O)NCc1ccco1)c(=O)n2-c1ccccc1 | 18.3 | 5.9 | -1.8 | -2.2 | 5.2 | 1.0
C[C@]12CC[C@H]3[C@@H](CCC4=CC(=O)CC[C@@]43C)[C@@H]1CC[C@@H]2C(=O)CO | 31.3 | 5.9 | 66.2* | 6.2 | -0.6 | 4.2
CCCCCOC(=O)c1c(N)n(CCOC)c2nc3ccccc3nc12 | 19.5 | 61.3* | 14.9 | -0.5 | 19.6 | -14.0
CC(C)(C)c1ccc(/C=N/Nc2cccc(C(=O)O)c2)cc1 | -43.1 | 60.7* | 72.1* | -55.0 | -40.1 | 22.5
CCOC(=O)C1(Cc2ccccc2C)CCCN(C(=O)c2ccc(C(C)=O)s2)C1 (centres undefined) | 0.1 | nt | -3.8 | -11.0 | 6.5 | -1.6
CCN(CC)C(=S)Oc1ccc(Cl)cc1Cl | -7.0 | 9.9 | -2.3 | -2.5 | 96.5* | 0.1
COc1ccc(-c2ccc(N)cn2)cn1 | -56.6 | -36.5 | -0.6 | -30.7 | 9.2 | -37.7
O=C(CCC(=O)OCC(F)(F)C(F)F)Nc1ccc(Cl)cc1 | 63.4* | -1.8 | 0.4 | 7.5 | 4.3 | -9.3
Cc1oc2cc3c(C(=O)N4CCCCC4)c(C)oc3cc2c1C(=O)N1CCCCC1 | -128.8 | -45.9 | -25.6 | 59.5* | 73.7* | -75.6
COc1ccc(-c2n[nH]c(C)c2-c2cscn2)c(O)c1 | 4.2 | -1.2 | -1.0 | 3.8 | 11.3 | 14.2
CC(=O)N1CCN(c2ccc(S(=O)(=O)NCCN(C(C)C)C(C)C)cc2[N+](=O)[O-])CC1 | 0.6 | -5.0 | 3.2 | 7.1 | -1.6 | 8.0
CCOC(=O)c1ccc(N2C(=O)C=CC2=O)cc1 | 103.2* | 41.5 | 67.4* | 0.1 | 1.2 | 88.2*
SMILES | Peg3 promoter | MITF TRPM1 inh | EBV LMP1 NFkB | TROY NFkB inh | TWEAK-Fn14 inh | Shn3 inh set2
CCOC(=O)c1c(NC(=O)CSc2nc3ccc(OC)cc3[nH]2)sc2c1CC(C)(C)NC2(C)C | 90.6* | -15.7 | -3.4 | 14.2 | -34.6 | -15.5
OCCN1CCN(CC(O)COc2ccc(Cl)cc2)CC1 (centres undefined) | 13.2 | -1.5 | 0.4 | -3.0 | 6.5 | -7.4
C#CCOCCOCCOCCNc1nc(N2CCN(C(=O)CCCCCCCCCCNC(=O)Cn3cc(CCCCCN)nn3)CC2)nc(N2CCN(C(=O)CCCCCCCCCCNC(=O)[C@H]([C@@H](C)CC)n3cc(CCCCN=C(N)N)nn3)CC2)n1 | 25.4 | 74.6* | -7.2 | 3.5 | 10.3 | 26.6
O=C(/C=C\Nc1ccccn1)c1ccccc1 | -5.4 | 28.1 | 32.6 | 1.4 | 76.5* | 15.7
O=c1cc(-c2ccccc2)[nH]n1-c1ccccc1 | 12.5 | 4.1 | 0.4 | 52.8* | 1.4 | -2.1
CC1(c2ccccc2)NC(=O)N(CC(=O)NNC(=O)c2cccc(Cl)c2)C1=O (centres undefined) | -11.5 | -0.8 | -2.0 | -12.8 | 10.4 | -1.8
COc1cccc(-c2c(C(=O)N/N=C(\C)COc3ccccc3)nnn2-c2nonc2N)c1 | -8.2 | -8.4 | -7.3 | -9.9 | 0.0 | -9.3
Cc1onc(-c2ccccc2)c1C(=O)N/N=C/c1ccc([N+](=O)[O-])s1 | 25.3 | 64.9* | 5.3 | 11.6 | 30.1 | -0.8
O=C(COc1ccc2c(c1)OCO2)Nc1nccs1 | -46.9 | -2.0 | 19.5 | 34.6 | 66.0* | 7.9
COCc1nnc(NC(=O)COc2ccc3c(c2)OCO3)s1 | -11.1 | 4.2 | -10.6 | -53.5 | 25.5 | -5.9
COc1cccc(NC(=O)c2ccc(-n3cnnn3)cc2)c1 | -97.1 | -43.1 | 11.0 | -9.6 | 30.0 | -53.1
Cc1cc(C)cc(NC(=O)COC(=O)Cc2ccccc2F)c1 | 5.8 | nt | -0.2 | -5.9 | 75.2* | -10.4
Cc1ccc(C(=O)CC(=O)c2ccccc2C)c(O)c1 | -55.6 | 10.6 | 12.4 | 5.1 | 14.8 | 20.9
CCSc1nnc(NC(=O)c2nc(S(=O)(=O)Cc3ccc(F)cc3)ncc2Cl)s1 | 107.0* | 40.3 | 5.5 | -2.3 | 99.5* | 95.8*
COc1cc(C(=O)NC(=S)N(C)Cc2ccccc2)cc(OC)c1OC | 12.1 | 11.2 | 1.5 | -20.1 | -3.6 | 14.3
CCOC(=O)c1cnc2c(cnn2C)c1NCCC#N | -2.7 | 3.0 | 6.6 | -20.4 | -6.5 | -8.3
COc1cc(NC(=O)CSc2nc3[nH]c(=O)cc(O)c3s2)cc(OC)c1OC | 5.9 | 6.3 | 0.5 | 16.7 | -8.4 | -6.0
Nc1ncnc(SCc2c(F)cccc2Cl)n1 | -2.1 | 0.1 | -0.6 | 3.9 | 32.5 | 4.0
O=C1c2cccc3cc([N+](=O)[O-])cc(c23)C(=O)N1c1nncs1 | 5.2 | 12.3 | 0.4 | 2.3 | -11.3 | 8.3
CC(C(=O)N=Nc1c(O)[nH]c2ccccc12)n1cnc2ccccc2c1=O (centres undefined) | -7.6 | 18.9 | 61.3* | 23.4 | 6.4 | -3.8
Cc1nc(N)sc1-c1csc(Nc2ncccn2)n1 | -9.3 | 39.6 | 6.3 | 33.2 | 50.3* | -83.1
CNC(=O)CC1C(=O)N(c2ccc(Cl)cc2)C(=S)N1NC(=O)c1cccc(F)c1 (centres undefined) | -98.0 | 5.0 | -9.7 | -12.3 | 9.2 | -8.3
